Shown are actives, neighbours in structure and some others; about 1.8% of the full set was active somewhere.
SUMO Mot1 rescue = yeast Mot1-301 growth rescue at high temperature, primary screen, SUMOylation pathway inhibitor project, S. cerevisiae, ATP luminescence, 38.5C | S. cerevisiae Mot1-301 growth rescue; percent above DMSO median, 100 means doubled | growth rescue, % at 18.8 µM | actives 1% (n = 320,000) | AID 2716, 2010;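 active means every valid replicate shows activation above 250% relative to neutral control wells; inactive means the rest, any valid replicate at or below 250%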;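 further: OY570 slx delta 5 strain wells were the positive control but not used for scaling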
AI-2 QS mod = Vibrio harveyi AI-2 quorum sensing modulators, primary screen, JMH597 strain, luminescence/OD600 ratio | activity change, % at 7.5 µM | actives 0.4% (n = 300,000) | Vibrio harveyi JMH597 AI-2 luminescence/OD600 ratio, 9 h; stronger effect = lower value; strain lacks LuxN and CqsS sensors; 0 = neutral-control median; in the data active means activity change below about -75%, passing the limit was not always enough;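 further: luminescence divided by OD600 gain over 9 h not by final OD600 alone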
ARNT-TACC3 inh = disruptors of ARNT/TACC3 protein interaction, primary screen, biochemical, AlphaScreen, single concentration; AID 623870, 2012; actives 0.66% (n = 390,000); inhibition, % at 9.99 µM; Transforming acidic coiled-coil-containing protein 3 (Homo sapiens), Q9Y6A5; AlphaScreen His-ARNT PAS-B/GST-TACC3 binding, luminescence; TACC3 fragment carries E629A point mutation;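 active means mean inhibition of replicates at least 50% and at least half of replicates each reaching 50%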;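 further: 0% = complete ARNT plus TACC3 wells and 100% = ARNT alone without TACC3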
A1 inh = caspase 3/7 activation in MEF A1-2A-BIM cells, primary screen, A1 inhibitor project, cell-based, luminescence, HTS. Caspase-Glo 3/7 luminescence, 3 h; percent of clofoctol response, vehicle zero. caspase activation, % (concentration not given with the values). actives 0.066% (n = 330,000). AID 2462, 2010;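 active means over half of replicate activation scores above 10%, or exactly half above 10 with the replicate mean above 10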
aDG glyco up = activators of alpha-DG glycosylation, primary screen, uHTS, Pro5-aDG cells, AlphaScreen; alpha-DG glycosylation AlphaScreen (IIH6); 0% Pro5, 100% B10-LARGE cell signal; activation, % at 10 µM; actives 0.22% (n = 360,000); AID 624168, 2012;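 active means activation of at least 8% versus controls, or a plate z-score of at least 8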;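 further: Pro5 are CHO cells carrying HIG-tagged alpha-DG that lacks glycosylation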
* hit, by the source's call.

S=c1[nH]nc(COc2ccccc2)n1/N=C/c1ccccc1Br was read as SUMO Mot1 rescue 56, AI-2 QS mod 16, ARNT-TACC3 inh 4, A1 inh 0 and aDG glyco up 0.
`CC1CC(C)CN(S(=O)(=O)c2ccc3c(c2)oc(=O)n3CC(=O)N(C)Cc2ccccc2)C1` (stereo unspecified) gave SUMO Mot1 rescue 333*, AI-2 QS mod 88, ARNT-TACC3 inh -2, A1 inh 0 and aDG glyco up 0.
Screening CCCN1[C@@H]2c3ccc(-c4ccccc4)c(=O)n3C[C@H]1[C@H](CO)[C@H]2C(=O)NCCc1cn(C)cn1 returned ARNT-TACC3 inh 0.
Screening Clc1cccc(CSc2ccc(-c3ccco3)nn2)c1 returned SUMO Mot1 rescue 20, AI-2 QS mod -4, ARNT-TACC3 inh -13, A1 inh -1 and aDG glyco up 0.
Screening O=C(COc1ccc(/C=N/NC(=O)c2cc3ccccc3o2)cc1Cl)Nc1ccccc1 returned SUMO Mot1 rescue -24, AI-2 QS mod 23, ARNT-TACC3 inh -4, A1 inh 64* and aDG glyco up 0.
`COc1ccc(NC(=O)Cn2cnc3ccccc3c2=O)cc1OC` gave SUMO Mot1 rescue 4, AI-2 QS mod -76*, ARNT-TACC3 inh -10, A1 inh 0 and aDG glyco up 0.
`O=C(Cc1ccccc1)NNC(=S)NC(=O)c1cccs1` gave SUMO Mot1 rescue -12, AI-2 QS mod -83*, A1 inh 0 and aDG glyco up 0.
For COC1=C(Nc2ccc(C)cc2)C(=O)c2ccccc2C1=O the results were SUMO Mot1 rescue -2, AI-2 QS mod 14, ARNT-TACC3 inh 51*, A1 inh 0 and aDG glyco up 0.
Screening Brc1ccc(-c2cn3c(n2)CCc2ccc4cccnc4c2-3)cc1 returned AI-2 QS mod 11, ARNT-TACC3 inh 47*, A1 inh 1 and aDG glyco up 0.
CCCNC(=O)C[C@H]1CC[C@H]2[C@@H](COC[C@@H](O)CN2S(=O)(=O)c2ccccc2F)O1 was read as ARNT-TACC3 inh 11.
`CCC(C)Sc1cccc(-c2nc3ccc(C)cn3c2NC2CCCCC2)c1` (stereo unspecified) gave SUMO Mot1 rescue 341*, AI-2 QS mod 12, ARNT-TACC3 inh -16, A1 inh 1 and aDG glyco up 2.
CC1=NNC(=O)C1CC(=O)N/N=C/c1cccs1 (stereo unspecified) was read as SUMO Mot1 rescue -10, AI-2 QS mod 29, ARNT-TACC3 inh -4, A1 inh 0 and aDG glyco up 0.
Screening CO[C@@H]1CN(C)C(=O)c2ccc(NS(=O)(=O)c3ccc(C)cc3)cc2OC[C@@H](C)N(Cc2ccccn2)C[C@H]1C returned ARNT-TACC3 inh active.
O=C(N/N=C\c1ccc([N+](=O)[O-])s1)c1cncc(Br)c1 was read as AI-2 QS mod -58, ARNT-TACC3 inh 30, A1 inh -1 and aDG glyco up 7.
For Cc1ccc(N2C3=C(C(=O)CC(C)(C)C3)C(c3cn(C)nc3C)C3=C2CC(C)(C)CC3=O)cc1 the results were SUMO Mot1 rescue -22, AI-2 QS mod 25, ARNT-TACC3 inh 11, A1 inh 1 and aDG glyco up 0.
Screening COCCCNC(=O)c1ccc(NC(C)=O)cc1 returned SUMO Mot1 rescue 2, AI-2 QS mod 34, ARNT-TACC3 inh 5, A1 inh -1 and aDG glyco up 0.
Screening CCCC(=O)Nc1ccc2c(c1)OC[C@@H](C)N(C(C)=O)C[C@H](C)[C@H](OC)CN(C)C2=O returned ARNT-TACC3 inh -3.
For O=C(CCNC(=O)c1ccccc1)NCc1ccccc1F the results were SUMO Mot1 rescue 4, ARNT-TACC3 inh 1, A1 inh -1 and aDG glyco up 0.
For O=C1c2ccccc2C(=O)c2c(Nc3ccc(CCO)cc3)ccc(O)c21 the results were SUMO Mot1 rescue -13, AI-2 QS mod -7, ARNT-TACC3 inh -19, A1 inh -1 and aDG glyco up -1.
Screening CCOc1cc(C(c2c(C)[nH][nH]c2=O)c2c(C)[nH][nH]c2=O)cc([N+](=O)[O-])c1O returned SUMO Mot1 rescue -9, AI-2 QS mod 27, ARNT-TACC3 inh active, A1 inh 0 and aDG glyco up 0.
Cc1nc(N/N=C/c2ccc(O)cc2O)cc(N2CCOCC2)n1 was read as SUMO Mot1 rescue 83, AI-2 QS mod 1, ARNT-TACC3 inh 65*, A1 inh 0 and aDG glyco up 0.
Screening Cc1ccc(Nc2c(-c3ccc(N(C)C)cc3)nc3ncccn23)cc1 returned SUMO Mot1 rescue 328*, AI-2 QS mod 21, ARNT-TACC3 inh 8, A1 inh 0 and aDG glyco up 0.
CC1=Nn2c(nnc2-c2ccccc2F)SC1 was read as SUMO Mot1 rescue 3, AI-2 QS mod 13, ARNT-TACC3 inh 3, A1 inh 0 and aDG glyco up 0.
Screening O=C(C[C@@H]1C=C[C@@H](NS(=O)(=O)c2ccc(F)cc2)[C@@H](CO)O1)NCCc1ccncc1 returned ARNT-TACC3 inh -13.
Screening COc1cc2c(cc1NC(=O)c1cc(-c3ccncc3)nc3ccccc13)oc1ccccc12 returned SUMO Mot1 rescue -4, AI-2 QS mod 14, ARNT-TACC3 inh 5, A1 inh 1 and aDG glyco up 0.
C[C@H](CO)N1C[C@H](C)[C@H](CN(C)C)Oc2ncc(C#Cc3cccnc3)cc2C1=O was read as ARNT-TACC3 inh 0.
`COC(=O)N/N=C/c1ccc(-c2cccc(Cl)c2)o1` gave SUMO Mot1 rescue 456, AI-2 QS mod 8, ARNT-TACC3 inh 13, A1 inh -2 and aDG glyco up 0.
O=C(CCC(=O)N1CCN(c2ccccc2F)CC1)N1CCN(c2ccccc2)CC1 was read as SUMO Mot1 rescue -5, AI-2 QS mod 27, ARNT-TACC3 inh 33, A1 inh 9.4* and aDG glyco up 0.
`COc1ccc(Cc2nnc(NCCO)[nH]c2=O)cc1OC` gave SUMO Mot1 rescue 1, AI-2 QS mod 9, ARNT-TACC3 inh 7, A1 inh 1 and aDG glyco up 0.
For Cc1cc(-c2ccccc2)nc2oc(C(=O)NN)c(N)c12 the results were SUMO Mot1 rescue -18, AI-2 QS mod -9, ARNT-TACC3 inh -18, A1 inh 1 and aDG glyco up 0.
`NCCCCCc1nnc(SCC(=O)Nc2cccc(Cl)c2)o1` gave SUMO Mot1 rescue -4, AI-2 QS mod 21, A1 inh -1 and aDG glyco up 0.
